In the library only some 2.4% were active in any assay of this set; here they are far more common.
B2AR arrestin – recruits beta-arrestin to the human beta2-adrenergic receptor. P07550. beta-arrestin recruitment to beta2AR, cell-based reporter. hit rate 0.02% among 330,000. Potency, µM (series often up to 46.1 µM), for the others: at the highest dose activation, most hits filed as activators;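 also: potency is read from the fitted curve at half-maximal effect; 0% = DMSO controls and full agonism = EC100 isoproterenol or metaproterenol; nearly all actives have a fitted effect of over 65% in size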
Target sequence (P07550 whole entry, looked up): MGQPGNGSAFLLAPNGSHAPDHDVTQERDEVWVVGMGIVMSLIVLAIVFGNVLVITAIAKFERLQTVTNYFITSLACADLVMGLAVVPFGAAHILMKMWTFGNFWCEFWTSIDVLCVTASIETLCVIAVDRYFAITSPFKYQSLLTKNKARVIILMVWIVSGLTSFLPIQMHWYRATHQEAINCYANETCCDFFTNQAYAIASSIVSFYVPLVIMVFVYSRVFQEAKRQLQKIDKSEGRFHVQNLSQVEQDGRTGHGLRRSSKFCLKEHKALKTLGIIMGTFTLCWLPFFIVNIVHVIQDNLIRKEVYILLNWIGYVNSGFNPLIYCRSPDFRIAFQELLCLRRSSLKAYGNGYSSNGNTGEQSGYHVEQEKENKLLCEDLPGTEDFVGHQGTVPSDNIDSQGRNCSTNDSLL
D2 PAM-1 – positive allosteric modulators of human D2 dopamine receptor | potentiation, % at 10 µM | hit rate 0.34% among 340,000 | P14416 | HEK293 T-REx D2, calcium flux, EC20 dopamine potentiation;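 active = potentiation over 3 SD above the plate norm, cut at about 30% in these data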; also: 0% is about no effect
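Tetracycline-induced Hek293 Trex D2 cells, force-coupled to calcium, loaded with no-wash calcium dye. Compound added with 180 s kinetic read for agonism, then EC20 dopamine and a further 180 s read for potentiation.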
D2 ag-1 – agonists of human D2 dopamine receptor (beta-arrestin). AID 624465. hit rate 0.084% among 360,000. activation, % (concentration not given with the values). DiscoveRx PathHunter D2 beta-arrestin, luminescence, 90 min; 100% = 57 uM dopamine signal; in the data active = activation above about 40%; inconclusive = between about 15% and that limit
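DiscoveRx PathHunter D2 beta-arrestin cells (2,100/well) attached overnight, then compound-stimulated 90 min at 37 C in HBSS/10 mM HEPES/0.1% Tween-20 buffer; beta-galactosidase complementation read by luminescence after 1 h at ambient temperature. Dopamine 57 uM final (EC100) as control.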
D2 ag-2 – activates the human D2 dopamine receptor | hit rate 0.53% among 340,000 | HEK293 T-REx D2 cells, calcium flux agonist mode | activation, % at 2 µM | AID 485358 | P14416;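 active = activation over 3 SD above normal in the single-dose calcium agonist read, cut at about 30% in these data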; also: 0% is about no effect
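Calcium-flux readout, 1 cycle/sec over 180 s following compound pin transfer, in inducible HEK293 Trex D2 cells (force-coupled); dopamine controls included. Positive calcium responses during this window marked compounds as potential agonists.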
D2 antagonist – antagonists of human D2 dopamine receptor | inhibition, % at 10 µM | hit rate 2% among 340,000 | HEK293 TREx D2 cells, calcium flux, dopamine EC80 | P14416 | AID 485344; in the data active = inhibition above about 30%; inactive = below that, where a call was filed; also: 0% is about no effect
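Dopamine at EC80 is the agonist stimulus; test compounds precede it by 180 s. Calcium flux read kinetically in a force-coupled, inducible HEK293 T-REx D2 cell line.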
D2 PAM-2 – potentiates the human D2 dopamine receptor allosterically | P14416 | DiscoveRx D2 beta-arrestin cells, luminescence, 90 min; 100% = 57 uM dopamine signal | potentiation, % (test concentration not listed) | hit rate 0.23% among 360,000; in the data active = potentiation above about 50%; inconclusive = mostly about 30% to 49%
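PathHunter beta-arrestin assay in DiscoveRx D2 cells. Compounds were added with an EC20 of dopamine (50 nM final) for 90 min at 37 deg C. Luminescence was read 1 h after detection reagent, with 57 uM dopamine as the EC100 control.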
D3 ag – confirmation of human D3 dopamine receptor agonists, beta-arrestin; shares compounds with D2 ag-2; DiscoveRx D3 beta-arrestin cells, luminescence, 90 min; Potency, µM (highest dose often 76.9 µM), inactives show at the highest dose activation, hits mostly activators; hit rate 4% among 2,300;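 also: potency is read from the fitted curve at half-maximal effect; 100% = dopamine control response; nearly all actives have a fitted effect of over 70% in size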
D2 ag-3 – D2 receptor agonism, beta-arrestin counterscreen. Potency, µM (titrated, usually from 76.9 µM), for the others: top-dose activation, actives largely listed as activators. DiscoveRx PathHunter D2 beta-arrestin, luminescence, 90 min; response scale: percent relative to full dopamine signal. shares compounds with D2 ag-2. hit rate 5.9% among 2,300. AID 720507; also: potency is read from the fitted curve at half-maximal effect; % of control where 0% means no effect; nearly all actives have a fitted effect of over 70% in size
* = called active by the depositor. Unless noted, calls follow the shape of the dose curve; as a rule, active = well fitted activation curve with a large enough effect; inconclusive = small, poorly fitted or top-dose-only effect; inactive = flat fitted curve, though single readings scatter.

`O=C(CCSCc1cnn(-c2ccccc2)c1-n1cccc1)NCc1ccccc1Cl` gave D2 PAM-1 -25 and D2 ag-2 -2.
NCCCn1cnc2ccccc21 was read as B2AR arrestin 0%, D2 ag-1 -5, D2 ag-2 1, D2 antagonist 3, D2 PAM-2 -1, D3 ag -2% and D2 ag-3 1%.
`CSc1ccccc1OCc1cc(C(=O)N(C)CC2COCCO2)no1` (centres undefined) gave B2AR arrestin -1%, D2 PAM-1 10, D2 ag-1 -4, D2 ag-2 -1, D2 antagonist -21 and D2 PAM-2 13.
`Cc1ccc(NC(=O)C2CCN(S(=O)(=O)c3cccc4nonc34)CC2)cc1` gave B2AR arrestin 0%, D2 PAM-1 -6, D2 ag-1 5 and D2 PAM-2 2.
Cc1ccc(C(=O)NNC(=O)c2csc(N3CCOCC3)n2)o1 was read as B2AR arrestin 0%, D2 PAM-1 -4, D2 ag-1 -3, D2 ag-2 0, D2 antagonist 17 and D2 PAM-2 -16.
O=C(Cn1ccc2ccccc2c1=O)N1CCN(Cc2ccc3c(c2)OCO3)CC1 was read as B2AR arrestin -1%, D2 PAM-1 -9, D2 ag-1 -4, D2 ag-2 30*, D2 antagonist 0, D2 PAM-2 -4, D3 ag 3% and D2 ag-3 9%.
For Cc1ccc2nc3c(c(N)c2c1)CCN3C the results were B2AR arrestin 0%, D2 PAM-1 -7, D2 ag-1 -5, D2 ag-2 -1, D2 antagonist 8 and D2 PAM-2 -9.
`CCOc1ccc(N=C2NC(=O)S/C2=C\c2ccc(Cl)cc2)cc1` gave B2AR arrestin -1%, D2 PAM-1 -11, D2 ag-1 -4, D2 ag-2 0, D2 antagonist -5 and D2 PAM-2 -34.
`O=C(Cc1ccc(Cl)cc1)SCc1ccccc1` gave B2AR arrestin 0%, D2 PAM-1 3, D2 ag-1 -1, D2 ag-2 15, D2 antagonist -17, D2 PAM-2 -8, D3 ag -20% and D2 ag-3 -5%.
For C/C(=N\NC(=O)c1ccc(Cl)c(Cl)c1)c1ccc(Br)s1 the results were B2AR arrestin 1%, D2 PAM-1 -2, D2 ag-1 -5, D2 ag-2 -1, D2 antagonist -2 and D2 PAM-2 -10.
For c1cnc2ccc(C(c3nnnn3C3CCCCC3)N3CCN(C4CCCCC4)CC3)cc2c1 (centres undefined) the results were D2 ag-1 -3 and D2 PAM-2 -5.
O=C1N=C(N2CCOCC2)S/C1=C/c1ccc(-c2ccc(F)cc2)o1 was read as B2AR arrestin 0%, D2 PAM-1 -21, D2 ag-1 inconclusive, D2 ag-2 55*, D2 antagonist -5, D2 PAM-2 6, D3 ag 3% and D2 ag-3 inconclusive.
`Cn1nc(C(F)(F)F)c(-c2ccc(F)cc2)c1NC(=O)c1ccco1` gave B2AR arrestin -1%, D2 PAM-1 -3, D2 ag-1 1, D2 ag-2 0, D2 antagonist -6, D2 PAM-2 -3, D3 ag 1% and D2 ag-3 2%.

Compound activity (PubChem BioAssay)
